PubChem BioAssay AID2533 (National Center for Advancing Translational Sciences (NCATS), 2010)
Inconclusive results are not listed. Calls of active or inactive are those of the source. The call rests on the fitted dose curve; in most records, active means well fitted activation curve with a large enough effect; inconclusive means small, poorly fitted or top-dose-only effect; inactive means flat fitted curve, though single readings scatter.

Molecular target: Pyruvate kinase PKM (Homo sapiens) (UniProt P14618)
Sequence (P14618 whole entry, looked up, canonical isoform): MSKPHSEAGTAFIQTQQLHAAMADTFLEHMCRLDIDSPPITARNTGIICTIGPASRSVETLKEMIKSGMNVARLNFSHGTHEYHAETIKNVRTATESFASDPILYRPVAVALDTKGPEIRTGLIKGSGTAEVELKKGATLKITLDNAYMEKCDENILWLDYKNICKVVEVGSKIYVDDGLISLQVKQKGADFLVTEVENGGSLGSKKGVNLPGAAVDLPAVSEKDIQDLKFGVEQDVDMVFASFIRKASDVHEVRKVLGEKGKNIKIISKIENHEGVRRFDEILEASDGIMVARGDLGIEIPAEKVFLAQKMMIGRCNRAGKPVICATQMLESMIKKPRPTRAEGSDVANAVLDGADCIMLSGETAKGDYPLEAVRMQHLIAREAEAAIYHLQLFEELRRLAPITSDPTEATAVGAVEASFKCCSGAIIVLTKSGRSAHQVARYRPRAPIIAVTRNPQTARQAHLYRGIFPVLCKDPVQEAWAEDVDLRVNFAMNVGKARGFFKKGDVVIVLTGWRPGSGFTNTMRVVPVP
Test: Confirmation Concentration-Response Assay for Activators of Human Muscle isoform 2 Pyruvate Kinase: for Probe SAR; further: nearly all actives have a fitted effect of over 60% in size
Conditions: purified PKM2, ATP generation, Kinase-Glo luminescence; series mostly up to 57.5 µM
Description: NIH Chemical Genomics Center [NCGC]
Matthew G. Vander Heiden, M.D., Ph.D. [Harvard Medical School, 77 Avenue Louis Pasteur, Boston, MA 02115]
Human pyruvate kinase muscle 2 (hPK-M2) enzyme was supplied as a highly purified (>95% pure) preparation from Harvard Medical School and assayed for its ability to generate ATP from ADP using phosphoenolpyruvate (PEP) as a substrate. ATP generation was detected in a coupled reaction by luciferase-mediated luminescence, an ATP-dependent process. […] The enzyme was assayed at an intermediate level of activity to screen for both inhibitors and activators.
NCGC Assay Protocol Summary:
Three uL of substrate mix (at r.t.) in assay buffer (50 mM Imidazole pH7.2, 50 mM KCl, 7 mM MgCl2, 0.01% Tween 20, 0.05% BSA) was dispensed into white solid bottom 1,536 well microtiter plates so that the final concentrations of substrates in the assay were 0.1 mM ADP and 0.5 mM PEP. 23 nL of compound were delivered by a pin tool and 1 uL of enzyme mix (final concentration of 0.1 nM) in assay buffer (4 degree Celsius) was added. Plates were incubated at room temperature for 1 hour. Two uL of detection mix (Kinase-Glo, Promega; at 4 degree Celsius protected from light) was added and luminescence read by a ViewLux (Perkin Elmer) at 1 second exposure/plate. Data were normalized to the uninhibited (column 3) and AC100 inhibition (no enzyme in column 2). To monitor activation, the first column contained a titration of the activator, NCGC00031955-03 (16-point 1:2 dilutions in duplicate starting at 57 uM) and the first 16 rows of column 4 contained 57 uM of NCGC00031955-03.
Potency means the concentration at half of the fitted maximal effect.

Potency, inactive:
O=S(=O)(Nc1ccc(O)c(NS(=O)(=O)c2ccccc2)c1)c1ccccc1
O=S1(=O)N=C(Oc2ccc(Br)cc2)c2ccccc21
COc1ccc(-c2sc(N)nc2-c2ccccc2)cc1
O=C1c2ccccc2C(=O)N1c1ccccc1O
COc1cccc(OC2=NS(=O)(=O)c3ccccc32)c1
O=C1c2ccccc2C(=O)N1Cc1ccncc1
O=C1c2ccccc2C(=O)N1c1ccc(Cl)cc1
O=C1CCc2cc(S(=O)(=O)Nc3ccncc3)ccc2N1
O=C1c2ccccc2C(=O)N1c1ncccc1O
Cc1ccc2nc(-c3ccc(C)o3)c(Nc3ccc(Cl)cc3)n2c1
Cc1ccc2nc(-c3ccco3)c(Nc3ccccc3)n2c1
O=S1(=O)N=C(Sc2ccc3c(c2)OCCO3)c2ccccc21
O=S1(=O)N=C(OCc2ccccc2)c2ccccc21
Cc1ccc(C)c(OC2=NS(=O)(=O)c3ccccc32)c1
COc1ccc(N2C(=O)c3ccccc3S2(=O)=O)cc1
O=C1c2ccccc2C(=O)N1c1cc(=O)c2ccccc2[nH]1
O=C1NS(=O)(=O)c2ccccc21
O=C1c2ccccc2C(=O)N1c1cccc(Cl)c1

Potency, active:
Cc1ccc(NS(=O)(=O)c2ccc(Cl)cc2)cc1C 23.1 µM
CC(=O)Nc1ccc(S(=O)(=O)N2CCCN(S(=O)(=O)c3ccc4c(c3)OCCO4)CC2)cc1 4.11 µM
COc1ccccc1NS(=O)(=O)c1ccc2c(c1)CCC(=O)N2 20.6 µM
Cc1ccccc1NS(=O)(=O)c1ccc2c(c1)CCC(=O)N2 11.6 µM
CC(=O)Nc1cccc(S(=O)(=O)N2CCN(S(=O)(=O)c3ccc4c(c3)OCCO4)CC2)c1 1.03 µM
CCNc1cccc(S(=O)(=O)N2CCCN(S(=O)(=O)c3ccc4c(c3)OCCO4)CC2)c1 0.206 µM
Cc1ccc(NS(=O)(=O)c2ccc3c(c2)CC(=O)N3C)cc1C 3.66 µM
Cc1ccc(NS(=O)(=O)c2cc3c(cc2F)NC(=O)CC3)cc1C 0.73 µM
COc1cccc(NS(=O)(=O)c2ccc3c(c2)CCC(=O)N3)c1 5.17 µM
COc1cc(F)c(S(=O)(=O)N2CCN(S(=O)(=O)c3ccc(NC(C)=O)cc3)CC2)c(F)c1 13 µM
Cc1cc(NS(=O)(=O)c2ccc3c(c2)CCC(=O)N3)ccc1F 0.461 µM
CCNc1cccc(S(=O)(=O)N2CCN(S(=O)(=O)c3ccc4c(c3)OCCO4)CC2)c1 0.0819 µM
Cc1ccc(NS(=O)(=O)c2cc3c(cc2-c2ccco2)NC(=O)CO3)cc1C 9.19 µM
Cc1cc2c(s1)c1cnn(Cc3c(Cl)ccc(C)c3F)c(=O)c1n2C 1.26 µM
Cc1ccc(NS(=O)(=O)c2ccc3c(c2)N(C)CCO3)cc1C 18.3 µM
Nc1ccc(S(=O)(=O)N2CCN(S(=O)(=O)c3ccc4c(c3)OCCO4)CC2)cc1 0.366 µM
CC(=O)N1CCc2cc(S(=O)(=O)Nc3ccc(C)c(C)c3)ccc21 1.63 µM
Nc1ccc(S(=O)(=O)N2CCN(S(=O)(=O)c3c(F)cccc3F)CC2)cc1 0.919 µM
O=C1CCc2cc(S(=O)(=O)Nc3cccc(Br)c3)ccc2N1 0.259 µM
O=S(=O)(c1cccc(O)c1)N1CCN(S(=O)(=O)c2c(F)cccc2F)CC1 0.58 µM
Cc1ccc(NS(=O)(=O)c2ccc3c(c2)NC(=O)CO3)cc1C 20.6 µM
COc1cc(F)c(S(=O)(=O)N2CCCN(S(=O)(=O)c3cccc(NC(C)=O)c3)CC2)c(F)c1 2.91 µM
